Source: PubChem BioAssay
DAX1 inh-1: blocks DAX1 repression of SF-1 activated StAR promoter. HEK293T StAR-luciferase reporter, SF-1/DAX-1 repression relief. inhibition, % at 6.8 µM. hit rate 1.1% among 370,000. AID 652010;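 active = inhibition above the mean over all tested compounds plus 3 SD, cut at about 3.6% in these data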;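 note: higher inhibition means more luminescence from relief of DAX-1 repression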
ssDAF12 agonist: S. stercoralis DAF-12 activation, primary screen; HEK293 ssDAF-12/GRIP1 lit1-tk-luc reporter, luminescence; % of 3 µM dafachronic acid response; activation, % at 6.8 µM; hit rate 1% among 370,000; AID 652126;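 active = activation above the mean over all tested compounds plus 3 SD, cut at about 0.9% in these data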
hcDAF-12 act: activates DAF-12 receptor from parasite H. contortus. HEK293 hcDAF-12 lit1-tk-luc reporter, luminescence; 0% DMSO, 100% Δ7-dafachronic acid. activation, % at 6.8 µM. hit rate 1.4% among 370,000. AID 652067;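 active = activation above the mean of all tested compounds plus 3 SD, cut at about 5.5% in these data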
hgDAF12 agonist: agonists of H. glycines DAF-12 nuclear receptor; HEK293 GAL4-hgDAF12 UAS-luciferase reporter, agonist luminescence; normalized to butyrate control; activation, % at 6.8 µM; hit rate 1.8% among 370,000;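 active = activation above a cutoff set at the mean of all screened compounds plus 3 SD, cut at about 10% in these data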
DAX1 inh-2: inhibits human nuclear receptor DAX1; P51843; HEK293 Gal4-DAX1 luciferase reporter, luminescence; inhibition, % at 6.75 µM; hit rate 0.99% among 340,000; AID 504766;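 active = inhibition above the mean over all tested compounds plus 3 SD, cut at about 4.2% in these data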;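 note: inhibition shows as a rise in luminescence from relieved DAX1 repression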
Target sequence (P51843 207-470 limits assumed): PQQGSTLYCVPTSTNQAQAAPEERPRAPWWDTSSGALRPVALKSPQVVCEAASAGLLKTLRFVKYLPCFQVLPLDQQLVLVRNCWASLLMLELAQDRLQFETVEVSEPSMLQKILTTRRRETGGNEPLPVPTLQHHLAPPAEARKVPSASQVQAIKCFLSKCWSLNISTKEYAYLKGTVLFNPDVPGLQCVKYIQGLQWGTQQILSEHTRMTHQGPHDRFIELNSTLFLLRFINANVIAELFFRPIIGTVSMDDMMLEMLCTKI
LXRb hcDAF ctr: activates human LXR-beta, counter-screen for hcDAF-12 agonists; shares compounds with hcDAF-12 act; HEK293 Gal4-LXR tk-luc reporter, luminescence, 24 h; normalized: DMSO 0%, positive control 100%; activation, % at 6.8 µM; 3,400 tested, under 10 active; AID 743027;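 active = mean percent activation of the reporter above a cutoff set as the average over tested compounds plus their standard deviation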
hcDAF12 ag: confirmation of H. contortus DAF-12 agonists; shares compounds with hcDAF-12 act; HEK293 hcDAF-12 lit1-tk-luc reporter, luminescence; % of Δ7-dafachronic acid response; activation, % at 6.8 µM; hit rate 61% among 3,400; AID 743032;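 active = mean activation across triplicate tests above the threshold derived from the earlier primary screen, cut at about 5.5% in these data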
Numbers stand for hits; n = inactive; x = no result shown. Rows were chosen to be rich in hits. Some 4.1% of all compounds tested hit in one or more screens of this group.

SMILES | DAX1 inh-1 | ssDAF12 agonist | hcDAF-12 act | hgDAF12 agonist | DAX1 inh-2 | LXRb hcDAF ctr | hcDAF12 ag
Cc1cc(N2CCOCC2)n2ncc(-c3ccccc3)c2n1 | n | n | 9.4 | n | n | n | 16
COC(=O)c1c(NC(=O)c2ccccc2)sc(C(=O)c2ccccc2)c1C | n | n | n | n | n | x | x
COc1ccccc1CC(=O)O/N=C(\N)c1ccccn1 | n | n | n | n | n | x | x
COC(=O)[C@]12C[C@H](CC(=O)N3CCSCC3)C(=O)N(Cc3ccco3)C1=C[C@H](COCc1ccccc1)O[C@@H]2C | n | n | n | n | x | x | x
CCCC(=O)NC(=S)Nc1cccc(NC(=O)c2ccccc2)c1 | n | n | n | n | n | x | x
Fc1ccccc1Cn1ccc2ccc(-c3ccc4ccn(Cc5ccccc5F)c4c3)cc21 | n | n | n | n | x | x | x
CCn1c(/N=C/c2ccccc2O)nc2ccccc21 | n | n | n | n | n | x | x
O=C(CSc1nnc(-c2cccnc2)n1Cc1ccco1)c1ccccc1 | n | n | 6.6 | n | n | n | n
CCN(CC)C(=O)[C@H]1C[C@@H]2[C@H](C[C@@H](c3ccccc3)[C@H]1C)N(c1ccc(F)cc1)C(=O)N2C/C=C(\C)CCC=C(C)C | n | n | n | n | x | x | x
Cc1cc(Cl)ccc1OCC(=O)NCCOC(=O)Nc1sc(=S)n(C)c1C | n | n | 6.9 | n | n | n | n
CN(CCCOC(=O)CC1C=CCC1)C1CN(Cc2cn(Cc3ccccc3Cl)nn2)S(=O)(=O)C1 (stereo not drawn) | n | n | n | n | x | x | x
COc1ccc(Cc2c(-c3cccc(Br)c3)nc3cc(C)c(Br)c(C)n23)c(C)c1 | n | n | n | n | x | x | x
COc1ccccc1NC(=O)NC(=O)c1ccccc1 | n | n | 11 | n | n | n | 13
CCCC(=O)Nc1nc2ccc(S(N)(=O)=O)cc2s1 | n | n | n | n | n | x | x
O=C(CCc1nnc(CCCc2ccccc2)o1)NCCN1CCOC1=O | n | n | n | n | n | x | x
COc1cccc(C(=O)NC(=S)Nc2cccnc2)c1 | n | 1.0 | 7.8 | n | n | n | n
O=C(NCCO)C1(C(=O)C2CC2)CC(c2ccccc2C(F)(F)F)=NO1 (stereo not drawn) | n | n | n | n | x | x | x
CN1CCCCC(NC(=O)c2cccc(C(F)(F)F)c2)C1=O (stereo not drawn) | n | n | n | n | x | x | x
O=C(Nc1ccccc1N1CCCCC1)c1ncoc1-c1cccc(F)c1 | n | n | 7.0 | n | n | n | n
Cc1cc(-c2ccccc2)n2ncc(-c3ccccc3)c2n1 | 3.9 | n | 11 | n | n | n | 20
Cc1cnc(NC(=O)CCCc2nc3ccccc3s2)s1 | n | 5.3 | 10.3 | 12.1 | n | n | 6.9
CCc1c(Cc2ccccc2)ncn1CCc1ccccc1OC | n | n | n | n | x | x | x
COC(=O)c1[nH]c2ccc(C)cc2c1NC(=O)NC1CCCCC1 | n | n | n | n | n | x | x
COc1ccccc1C(=O)NNC(=O)c1cccc(F)c1 | 3.9 | 1.2 | 10 | n | n | n | 11
CCOc1ccc(N2C(=O)C(=O)/C(=C(/O)c3ccccc3)C2c2ccccc2[N+](=O)[O-])cc1 (stereo not drawn) | n | 1.3 | 9.4 | n | n | n | n
SMILES | DAX1 inh-1 | ssDAF12 agonist | hcDAF-12 act | hgDAF12 agonist | DAX1 inh-2 | LXRb hcDAF ctr | hcDAF12 ag
O=C(CSC(=S)N1CCCCC1)c1ccccc1 | n | n | n | n | n | x | x
C/C(N)=C(/C#N)C(=O)CSc1nnnn1-c1ccc(C)cc1 | n | n | 7.0 | n | n | n | n
Nn1c(-c2cccs2)nc2sc3c(c2c1=O)CCCC3 | n | 2.0 | 21 | 12 | n | n | 11
COC(=O)C1CCN(C2CN(Cc3cn(Cc4ccc(C(F)(F)F)cc4)nn3)S(=O)(=O)C2)CC1 (stereo not drawn) | n | n | n | n | x | x | x
Cc1ccc(SCC(=O)Nc2ccc(N3CCN(c4ccccc4)CC3)c(F)c2)cc1 | n | n | n | n | n | x | x
COCC(C)n1c(C)cc(C(=O)CSc2nnc(N)s2)c1C (stereo not drawn) | n | n | n | n | n | x | x
CCOC(=O)c1cnc(Nc2nc3ccccc3o2)nc1C | 4.2 | n | 6.8 | 10.9 | n | n | n
COCCCN1C(=O)[C@H](CC(=O)NCc2ccc(C)o2)[C@]2(C(=O)OC)CCCCC=C12 | n | n | n | n | x | x | x
C/C(=N\N=C(/N)c1nonc1N)c1ccc2c(c1)OCO2 | n | n | 7.1 | 11 | n | n | n
C=CCn1c(C)nnc1SCC(=O)Nc1nc(C)c(C(=O)N(C)C)s1 | n | n | 7.3 | n | n | n | n
